High-throughput results from PubChem.
This is a sample that favours compounds with a hit; in the whole collection about 3.1% have one here.
miR-122 sensor – miR-122 inhibition in Huh7 cells; Huh7 miR-122 Renilla luciferase sensor, 48 h; neutral wells = 0, positive control = 100; activation (reporter increase), % at 12.5 µM; 340,000 compounds, 0.3% hits; AID 602342;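 active means mean replicate activation score at least 90 and every replicate individually at or above 90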;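 further: higher luciferase means less miR-122 activity so hits act as miR-122 inhibitors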
EWS-Fli inh – inhibitors of EWS/Fli oncoprotein transcriptional activity | A673 NR0B1-luciferase reporter, viability-normalised | inhibition, % at 12.6 µM | 350,000 compounds, 0.67% hits;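 active means mean inhibition of at least 50% after viability correction, with every replicate also passing that limit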;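 further: firefly luciferase signal divided by Alamar Blue viability fluorescence both relative to DMSO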
PAX8 inh HTS – lowers PAX8-driven luciferase in RMG-I cells. RMG-I TPO-luciferase reporter, SteadyGlo, 24 h. inhibition, % at 12.6 µM. 360,000 compounds, 1.2% hits. AID 652154;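 active means mean replicate inhibition at least 60% with every replicate also reaching 60%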;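 further: luciferase light reporting Pax8 driven TPO promoter activity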
Env fusion inh – blocks HIV Env-driven cell-cell fusion; HeLa-JRFL Env/CEM21 cell fusion, luciferase; inhibition, % at 12.3 µM; 360,000 compounds, 1.1% hits; AID 651610;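 active means mean replicate inhibition score of at least 50 and every replicate individually at or above 50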
GSIS activator – primary screen for activators of insulin secretion dependent on glucose, INS-1E cells, GLuc reporter luminescence | INS-1E GLuc reporter insulin secretion, 2-3 h | activation, % at 16.6 µM | 370,000 compounds, 0.61% hits;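 active means lowest replicate activation of at least 40%, so every replicate reaches that level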
Statin myotox sup – protects C2C12 myotubes from simvastatin toxicity. ATP luminescence, 48 h; scaled: DMSO 0, geranylgeraniol control 100. rescue of ATP level, % at 7.49 µM. 330,000 compounds, 0.78% hits;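 active means mean ATP rescue above about 67%, or every replicate alone reaching that limit, limit read from the data, passing the limit was not always enough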;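 further: myotubes were challenged with 10 µM simvastatin during compound exposure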
DNA binding – DNA binding small molecules. shares compounds with EWS-Fli inh. salmon sperm DNA acridine orange fluorescence polarization. AC35, µM (top dose mostly 68 µM). 640 compounds, 2% hits;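 active means fitted curve reaches a 35% signal fall AC35 below twice the sample's top valid tested dose, actives reach about 48 µM in these data; inactive means the rest, including activity in the rising direction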;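 further: lower polarization ratio signals compound binding to DNA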
Hits are given with their value.

For O=C(Nc1ccccc1F)N1CCCCN2[C@H](CO)[C@H](c3ccc(/C=C/c4ccccc4)cc3)[C@H]2C1 the results were miR-122 sensor inactive, EWS-Fli inh 76, PAX8 inh HTS inactive, GSIS activator inactive, Statin myotox sup inactive and DNA binding inactive.
For C=CCn1c(O)c(N=Nc2ccccc2)c2ccccc21 the results were miR-122 sensor inactive, EWS-Fli inh 55.2, PAX8 inh HTS inactive, Env fusion inh inactive, GSIS activator inactive, Statin myotox sup inactive and DNA binding inactive.
`COc1ccc(-c2ccc3c(c2)[C@H]2[C@H](CCN2S(=O)(=O)c2ccc(OC)cc2)[C@@H](CO)N3C)cc1` gave miR-122 sensor inactive, EWS-Fli inh 54.7, PAX8 inh HTS 79.4, GSIS activator inactive, Statin myotox sup inactive and DNA binding inactive.
CCN(CC)Cc1ccccc1CNC(=O)c1cccc(S(=O)(=O)Nc2ccc3c(c2)OCO3)c1 was read as EWS-Fli inh inactive, PAX8 inh HTS inactive and Statin myotox sup inactive.
`Nc1ccc(-c2cc3ccccc3oc2=O)cc1` gave miR-122 sensor inactive, EWS-Fli inh 79, PAX8 inh HTS inactive, Env fusion inh inactive, GSIS activator inactive, Statin myotox sup inactive and DNA binding inactive.
c1ccc(-c2noc(CC3CCCCC3)n2)nc1 was read as EWS-Fli inh inactive, PAX8 inh HTS inactive, Env fusion inh inactive and GSIS activator inactive.
For C=CCOc1ccccc1C(=O)/C=C1/C(=O)Nc2ccccc21 the results were miR-122 sensor inactive, EWS-Fli inh 58, PAX8 inh HTS inactive, Env fusion inh inactive, GSIS activator inactive, Statin myotox sup inactive and DNA binding inactive.
Brc1ccc(CSc2nnc(-c3ccco3)o2)cc1 was read as EWS-Fli inh 81.8, PAX8 inh HTS inactive, Env fusion inh inactive, GSIS activator inactive and DNA binding inactive.
`CNC[C@H]1OCCCC[C@H](C)Oc2ccc(NS(=O)(=O)c3ccc(OC)cc3)cc2C(=O)N([C@H](C)CO)C[C@@H]1C` gave miR-122 sensor inactive, EWS-Fli inh inactive, PAX8 inh HTS inactive, Env fusion inh inactive, GSIS activator inactive and Statin myotox sup inactive.
For CCOC(=O)C1CCCCN1C(=O)CCc1c(C)nc2cc(-c3ccccc3)nn2c1C (stereo not drawn) the results were miR-122 sensor inactive, EWS-Fli inh 51.2, PAX8 inh HTS inactive, Env fusion inh 60.7, GSIS activator inactive, Statin myotox sup inactive and DNA binding inactive.
CCOc1ccc(C(c2c(NC(=O)c3ccccc3)sc(C)c2C)N2CCN(CCO)CC2)cc1 (stereo not drawn) was read as EWS-Fli inh 80.4, PAX8 inh HTS inactive, Env fusion inh inactive, GSIS activator inactive and DNA binding inactive.
`COc1ccc2[nH]c(C(=O)NCc3ccccc3)cc2c1` gave EWS-Fli inh inactive, PAX8 inh HTS inactive, Env fusion inh inactive and GSIS activator inactive.
CC(C)CC#Cc1ccc([C@H]2[C@@H](CO)N3CCCCN(C(=O)Nc4ccccc4)C[C@@H]23)cc1 was read as miR-122 sensor inactive, EWS-Fli inh inactive, PAX8 inh HTS inactive and GSIS activator inactive.
For Nc1cc2c(cc1Br)[nH]c(=O)c1ccccc12 the results were miR-122 sensor inactive, EWS-Fli inh 52, PAX8 inh HTS inactive, Env fusion inh 83 and DNA binding inactive.
`CCOc1cc(S(=O)(=O)NCc2ccccn2)c(C)cc1C` gave Env fusion inh inactive.
O=C1c2ccccc2C(=O)N1CCCc1nc2ccccc2c(=O)n1CCCn1ccnc1 was read as miR-122 sensor inactive, Env fusion inh inactive and Statin myotox sup inactive.
